The values that follow come from PubChem BioAssay.

Assay [1] in a line: E. coli DRC41 culture turbidity changes, primary screen, E. coli filamentation inducer project, strain DRC41, OD650, 48 h (AID 1152).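 Also: E. coli MC1000 strain DRC41 lacking acrAB efflux pump and sulA.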 The following applies: E. coli DRC41 (acrAB sulA), higher = more signal, called active from +8 up or from −8 down.
The nature of assay [2]: small-molecule binders of probe aLefty1, primary screen, biochemical, small-molecule microarray, 635/667 nm fluorescence (AID 1153).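 Also: score merges spot fluorescence with signal-to-noise ratio from the scanned slide images.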 The conditions noted are these: higher = more signal.
Assay [3] can be described thus: PSAC antagonists in infected red cells, primary screen, cell-based, P. falciparum Indochina, OD700, 1 h (AID 1154). The following applies: P. falciparum Indochina infected RBC osmotic lysis, higher = more signal, called active from +8 up or from −8 down.
Assay [4] is described as follows: PSAC antagonists in infected red cells, primary screen, cell-based, P. falciparum Indochina, OD700, 2 h (AID 1155).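 Also: lysis reports solute entry through the parasite surface anion channel PSAC; channel blockers reduce lysis of infected cells.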 The conditions noted are these: P. falciparum Indochina infected erythrocytes, osmotic lysis OD700; higher = more signal, called active from +8 up or from −8 down.
Assay [5] is described as follows: osmotic lysis modulators in infected erythrocytes, primary screen, PSAC antagonist project, cell-based, P. falciparum Indochina, OD700, 3 h (AID 1156). The conditions noted are these: higher = more signal, called active from +8 up or from −8 down.
Assay [6] is described as follows: PSAC antagonists in infected red cells, primary screen, cell-based, P. falciparum Indochina, OD700, 18 h (AID 1157). The conditions noted are these: P. falciparum Indochina infected erythrocytes, osmotic lysis OD700, 18 h; higher = more signal, called active from +8 up or from −8 down.
A short description of assay [7]: modulators of S6 phosphorylation in cells, primary screen, cell-based, A549, cytoblot, luminescence, serum-stimulated (AID 1158).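 Also: serum-stimulated A549 lung adenocarcinoma cells; signal is phosphorylated S6 detected by cytoblot immunostaining with HRP secondary.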 The following applies: A549 phospho-S6 cytoblot, 5 h, higher = more signal.
Assay [8] has as its target NADPH oxidase 2 (Homo sapiens) (UniProt P04839). As to the kind of experiment: NOX2-dependent H2O2 signal modulators, primary screen, NOX inhibitor project, cell-based, HEK293-NOX2, PMA-stimulated, Amplex Red fluorescence (AID 1159). Also: test concentration not given here. The following applies: 45 min, higher = more signal, called active from +8 up or from −8 down.
The target of assay [9] is NADPH oxidase 4 (Homo sapiens) (UniProt Q9NPH5). Briefly: NOX4-dependent H2O2 signal modulators, primary screen, NOX inhibitor project, cell-based, HEK293-NOX4, tetracycline-induced, Amplex Red fluorescence (AID 1160). The conditions noted are these: 45 min, higher = more signal, called active from +8 up or from −8 down.
Sequence of NADPH oxidase 4 (Homo sapiens) (Q9NPH5 whole entry, looked up): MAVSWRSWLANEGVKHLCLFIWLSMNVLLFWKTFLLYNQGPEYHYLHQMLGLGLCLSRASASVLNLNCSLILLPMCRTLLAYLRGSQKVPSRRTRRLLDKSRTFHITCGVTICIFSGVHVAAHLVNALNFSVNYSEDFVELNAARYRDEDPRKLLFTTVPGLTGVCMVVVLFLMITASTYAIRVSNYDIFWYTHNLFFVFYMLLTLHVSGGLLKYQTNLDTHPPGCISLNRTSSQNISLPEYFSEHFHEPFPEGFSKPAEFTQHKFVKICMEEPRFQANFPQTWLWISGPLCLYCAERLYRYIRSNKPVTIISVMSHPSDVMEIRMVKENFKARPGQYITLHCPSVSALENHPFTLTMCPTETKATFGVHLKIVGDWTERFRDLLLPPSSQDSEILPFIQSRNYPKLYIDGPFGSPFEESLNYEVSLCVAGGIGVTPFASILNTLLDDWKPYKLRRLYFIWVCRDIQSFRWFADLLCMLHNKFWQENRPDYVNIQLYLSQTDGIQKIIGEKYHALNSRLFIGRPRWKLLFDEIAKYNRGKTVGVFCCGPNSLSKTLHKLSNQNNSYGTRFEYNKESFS
For assay [10], the target named is NADPH oxidase 5 (Homo sapiens) (UniProt Q96PH1). Briefly: NOX5-dependent H2O2 signal modulators, primary screen, NOX inhibitor project, cell-based, HEK293-NOX5, Amplex Red fluorescence (AID 1161). The conditions noted are these: HEK293-NOX5, ionomycin, 45 min, higher = more signal.
Sequence of NADPH oxidase 5 (Homo sapiens) (Q96PH1 whole entry, looked up): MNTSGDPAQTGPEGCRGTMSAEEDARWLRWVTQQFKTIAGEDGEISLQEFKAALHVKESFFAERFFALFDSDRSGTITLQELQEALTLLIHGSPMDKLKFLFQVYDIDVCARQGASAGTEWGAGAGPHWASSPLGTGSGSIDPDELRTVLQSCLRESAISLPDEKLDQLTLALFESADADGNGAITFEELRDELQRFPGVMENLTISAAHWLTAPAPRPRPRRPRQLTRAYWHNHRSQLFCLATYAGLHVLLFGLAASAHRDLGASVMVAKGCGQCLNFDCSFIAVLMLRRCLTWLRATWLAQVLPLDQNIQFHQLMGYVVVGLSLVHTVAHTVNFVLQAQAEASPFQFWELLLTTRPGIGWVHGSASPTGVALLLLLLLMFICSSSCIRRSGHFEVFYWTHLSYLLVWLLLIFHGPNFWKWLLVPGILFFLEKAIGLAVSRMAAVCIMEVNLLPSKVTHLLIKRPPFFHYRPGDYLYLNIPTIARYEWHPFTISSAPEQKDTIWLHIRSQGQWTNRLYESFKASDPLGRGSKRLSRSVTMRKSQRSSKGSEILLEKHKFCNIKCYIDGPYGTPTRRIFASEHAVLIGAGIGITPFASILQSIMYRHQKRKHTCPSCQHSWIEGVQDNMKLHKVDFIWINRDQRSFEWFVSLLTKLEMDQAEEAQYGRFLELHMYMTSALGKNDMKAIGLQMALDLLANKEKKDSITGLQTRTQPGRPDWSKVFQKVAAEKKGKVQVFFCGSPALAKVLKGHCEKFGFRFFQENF
The nature of assay [11]: A549 cell viability effects, profiling panel, calcein-AM fluorescence, 48 h, basal (AID 1162). Also: test concentration not given here. The conditions noted are these: higher = more signal.
Assay [12] is described as follows: adipocyte viability effects, profiling panel, cell-based, 3T3-L1 adipocytes, calcein-AM fluorescence, 48 h, basal (AID 1163). Also: test concentration not given here. The following applies: 3T3-L1 adipocytes viability, higher = more signal.
The nature of assay [13]: HepG2 cell viability effects, profiling panel, calcein-AM fluorescence, 48 h, basal (AID 1164). Also: test concentration not given here. The conditions noted are these: higher = more signal.
The nature of assay [14]: MM1S cell viability effects, profiling panel, calcein-AM fluorescence, 48 h, basal (AID 1165).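 Also: viability of MM1S multiple myeloma cells under basal unstimulated conditions; test concentration not given here.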 The conditions noted are these: higher = more signal.
Assay [15] is described as follows: basal RPMI8226 viability, no added stimulus, profiling panel, cell-based, calcein-AM fluorescence, 48 h, PK04 Diversity Set (AID 1166).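 Also: cells grown under basal conditions without added stimulus; test concentration not given here.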 The conditions noted are these: RPMI8226 myeloma viability, higher = more signal.
Assay [16] is described as follows: basal HepG2 mitochondrial membrane potential changes, profiling panel, cell-based, JC-1 fluorescence, 24 h, 100 nL compound (AID 1167). Also: test concentration not given here. The conditions noted are these: higher = more signal.
Assay [17] is described as follows: basal 3T3-L1 adipocyte mitochondrial potential changes, profiling panel, cell-based, JC-1 fluorescence, 3T3-L1 adipocytes, 24 h, 100 nL compound (AID 1168). Also: test concentration not given here. The conditions noted are these: JC-1 mitochondrial fluorescence, higher = more signal, called active from +8 up or from −8 down.
A short description of assay [18]: basal RPMI8226 mitochondrial membrane potential changes, profiling panel, cell-based, JC-1 fluorescence, 24 h, 100 nL compound (AID 1169). Also: test concentration not given here. The following applies: RPMI8226 myeloma, JC-1 mitochondrial potential fluorescence, higher = more signal.
The nature of assay [19]: basal MM1S mitochondrial membrane potential changes, profiling panel, cell-based, JC-1 fluorescence, 24 h, 100 nL compound (AID 1170). Also: test concentration not given here. The conditions noted are these: higher = more signal.
The nature of assay [20]: A549 lung cancer cell viability effects, profiling panel, resazurin fluorescence, 24 h, PK04 Diversity Set (AID 1171). Also: test concentration not given here. The conditions noted are these: higher = more signal, called active from +8 up or from −8 down.

Structures are written as SMILES. Activity calls are given as the source filed them.

Sequence of NADPH oxidase 2 (Homo sapiens) (P04839 whole entry, looked up): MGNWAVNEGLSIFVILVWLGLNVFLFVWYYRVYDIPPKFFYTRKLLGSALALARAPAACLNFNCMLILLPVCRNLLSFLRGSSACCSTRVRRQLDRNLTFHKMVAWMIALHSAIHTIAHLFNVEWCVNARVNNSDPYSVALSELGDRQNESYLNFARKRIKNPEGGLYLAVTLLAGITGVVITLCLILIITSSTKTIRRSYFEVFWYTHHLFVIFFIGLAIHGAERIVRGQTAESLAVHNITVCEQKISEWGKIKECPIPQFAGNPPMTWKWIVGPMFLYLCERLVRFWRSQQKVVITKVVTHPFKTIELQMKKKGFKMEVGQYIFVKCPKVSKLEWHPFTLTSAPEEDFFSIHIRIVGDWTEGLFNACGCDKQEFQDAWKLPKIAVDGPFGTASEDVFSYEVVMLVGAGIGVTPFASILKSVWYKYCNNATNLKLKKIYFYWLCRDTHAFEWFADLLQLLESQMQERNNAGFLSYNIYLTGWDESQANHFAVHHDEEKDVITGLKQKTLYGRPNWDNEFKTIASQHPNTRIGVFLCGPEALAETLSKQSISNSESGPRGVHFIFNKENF

Regarding `CC[C@@H]1[C@@H]2C3C(=O)N(CC)C(=O)C3CC(=O)[C@@H]2[C@H](c2ccc(C)cc2)N1S(=O)(=O)c1ccc(C)cc1` (stereo not given in full), the z-score in assay [1] is 1.29 (inactive); in assay [3], 1.39 (inactive); in assay [4], 0.0985 (inactive); in assay [5], -0.511 (inactive); in [6] it was -1.35 (inactive); in assay [7], 1.04. Besides, the z-score in [8] was 1.04 (inactive); in [9], 0.451 (inactive); in [10] it was 2.06; in assay [11] it was 0.63; in assay [12], 0.552; in assay [13], 0.769. The z-score in assay [14] was -0.639; in [15], -1.6; in assay [16], 0.601; in assay [17], 0.0417 (inactive); in assay [18], -0.227; in assay [19], -1.59. Further, in [20], the z-score was -0.195 (inactive). The composite z-score in [2] was -0.149.

On to `CO[C@H]1O[C@H](CO)[C@@H](OC(=O)c2ccc(Br)cc2)[C@@H]2OC(=O)[C@H](Cc3cccc(Br)c3)C/C=C/C[C@@H](Cc3cccc(Br)c3)C(=O)O[C@@H]12`, for which the z-score is -0.681 (inactive) in assay [1]; 1.56 (inactive) in assay [3]; 0.624 (inactive) in [4]; -0.778 (inactive) in assay [5]; 0.484 (inactive) in assay [6]; -0.0043 in assay [7]. Moreover, the z-score in assay [8] was -0.129 (inactive); in [9] it was 0.211 (inactive); in [10], 0.875; in assay [11], -0.0692; in [12] it was 1.09; in assay [13] it was -0.542. In addition, the z-score in assay [14] was -1.82; in assay [15], -3.5; in assay [16] it was -3.52; in assay [17] it was -0.442 (inactive); in assay [18], 0.229; in assay [19], -0.698. In assay [20], the z-score is -0.932 (inactive). The same compound came in with a composite z-score in assay [2] of 0.415.

`Cc1cc(C)c(C(O)C2C=CC3C(=O)N(c4ccccc4)C(=O)C3N2Nc2ccc([N+](=O)[O-])cc2)c(C)c1` (stereo not given): the z-score was -0.613 (inactive) in assay [1]; 6.15 (inactive) in [3]; 1.76 (inactive) in [4]; 0.252 (inactive) in assay [5]; 1.13 (inactive) in [6]; -0.62 in [7]. The z-score in assay [8] was -0.305 (inactive); in assay [9] it was -0.661 (inactive); in assay [10] it was -1.63; in assay [11] it was -0.308; in [12], 1.09; in assay [13] it was -0.0308. Besides, the z-score was -0.86 in assay [14]; -0.662 in [15]; -1.95 in [16]; -3.61 (inactive) in assay [17]; -0.367 in [18]; -1.04 in assay [19]. For the same compound, the z-score in [20] is 0.634 (inactive). Further, the composite z-score in assay [2] amounted to 0.703.

`NCCCCCCNC(=O)[C@H]1C[C@H]2C(=O)N3CCC[C@H]3C(=O)N2[C@H]1c1ccc(O)cc1`: the z-score in assay [1] was -0.247 (inactive); in assay [3], 1.55 (inactive); in assay [4], 0.507 (inactive); in assay [5], 0.403 (inactive); in [6] it was 0.253 (inactive); in assay [7], 0.648. Further, the z-score was -0.019 (inactive) in assay [8]; 0.901 (inactive) in assay [9]; 0.386 in [10]; -0.194 in assay [11]; 1.14 in assay [12]; -1.01 in assay [13]. Besides, the z-score was -0.346 in assay [14]; -0.707 in assay [15]; -0.806 in assay [16]; -1.34 (inactive) in [17]; 0.26 in [18]; 0.698 in [19]. Besides, the z-score in assay [20] is -0.608 (inactive). Also, in assay [2], the composite z-score is -0.19.

Regarding `COC(=O)[C@H]1N=C(c2ccc(OCCCO)cc2)O[C@H]1c1ccccc1CN=[N+]=[N-]`, the z-score in assay [1] is 0.495 (inactive); in assay [3] it was 24 (active); in [4], 7.57 (inactive); in assay [5] it was 1.35 (inactive); in [6], 1.11 (inactive); in assay [7], -0.221. The z-score in [8] was -0.102 (inactive); in [9], 1.43 (inactive); in assay [10] it was 0.352; in [11], -0.348; in [12], -0.409; in assay [13], 0.0036. Moreover, the z-score is -1.95 in [14]; -0.35 in assay [15]; -0.393 in assay [16]; 0.957 (inactive) in assay [17]; 0.344 in assay [18]; -0.823 in assay [19]. Besides, in [20], the z-score is 2.65 (inactive). The compound also registered a composite z-score in [2] of 0.938.

In the case of `C=C(CCCC)/C(=C/C[C@@H](OC(=O)c1ccncc1)c1ccccc1OCCO)c1cc(C(=O)OC)ccc1OC`, the z-score was 0.504 (inactive) in assay [1]; 28 (active) in assay [3]; 17.5 (active) in assay [4]; 3.94 (inactive) in [5]; 2.07 (inactive) in [6]; 0.761 in assay [7]. Also, the z-score is 1.08 (inactive) in [8]; -0.25 (inactive) in [9]; -1.62 in assay [10]; 0.0198 in assay [11]; 0.725 in assay [12]; 0.949 in assay [13]. The z-score was -3.26 in assay [14]; -3.93 in assay [15]; 2.84 in assay [16]; -0.188 (inactive) in assay [17]; -0.497 in [18]; -1.14 in assay [19]. In addition, the z-score in [20] is 0.17 (inactive). The same compound registered a composite z-score in [2] of 0.282.

For the compound `CC(C)(C)OC(=O)CC[C@]1(C(=O)N2CCCCC2)N=C(c2ccc(OCCCO)cc2)O[C@H]1c1ccccc1CN=[N+]=[N-]`, the z-score is 2.54 (inactive) in assay [1]; 21.9 (active) in assay [3]; 4.95 (inactive) in assay [4]; 0.768 (inactive) in [5]; 0.158 (inactive) in assay [6]; 1.89 in assay [7]. Besides, the z-score in [8] is -0.683 (inactive); in assay [9], 1.56 (inactive); in [10], 0.95; in [11] it was 1.1; in [12], 0.876; in assay [13], 1.58. The z-score is -2.99 in assay [14]; -2.01 in assay [15]; 2.46 in [16]; 0.67 (inactive) in assay [17]; -0.983 in assay [18]; 0.358 in assay [19]. Further, in assay [20], the z-score is -1.35 (inactive). For the same compound, the composite z-score in [2] was 1.66.

Regarding `CC(C)CNC(=O)[C@@]1(c2ccc([N+](=O)[O-])cc2)CC(=O)N(C(C)C)[C@@H]1c1ccc(CO)cc1`, the z-score in [1] was 1.27 (inactive); in assay [3], 0.224 (inactive); in assay [4], -0.227 (inactive); in assay [5], -1.64 (inactive); in assay [6], -0.533 (inactive); in [7], 0.557. The z-score in assay [8] was -0.145 (inactive); in assay [9], -0.423 (inactive); in assay [10], -1.44; in [11], 0.264; in [12], -0.0455; in assay [13] it was 0.0153. For the same compound, the z-score in [14] was -1.07; in assay [15], 0.399; in [16] it was 0.621; in assay [17], -0.167 (inactive); in assay [18] it was 0.604; in assay [19] it was -0.131. The z-score in assay [20] is 0.591 (inactive). This compound also displayed a composite z-score in [2] of -0.0547.

For the compound `Cc1ccc(F)cc1S(=O)(=O)N[C@@H]1CCN(C(=O)c2ccc(OC(C)C)cc2)C1`, the z-score in assay [1] is 0.295 (inactive); in assay [3], 2.54 (inactive); in assay [4] it was 1.02 (inactive); in assay [5], 0.79 (inactive); in [6] it was 0.427 (inactive); in assay [7], -0.102. Moreover, the z-score in assay [8] is -0.471 (inactive); in [9] it was -0.0285 (inactive); in assay [10] it was -0.257; in assay [11] it was 0.0926; in assay [12], -1.39; in assay [13], -0.471. Further, the z-score in assay [14] is 0.0842; in assay [15], -0.705; in [16], -0.14; in assay [17], -0.0993 (inactive); in assay [18], -0.276; in assay [19] it was -0.497. Further, the z-score in [20] was -0.216 (inactive). This compound registered a composite z-score in assay [2] of -0.0973.
